Screening data from PubChem.
Only some compounds are listed: those with a hit (about 2.5% of all), similar ones and a draw of the others.
ULK1 primary – blocks human autophagy kinase ULK1. hit rate 1.9% among 30,000. AlphaScreen Atg13 phosphorylation by ULK1, luminescence. O75385. inhibition, % at 5.96 µM; in the data active = inhibition above about 43%
ASK1 primary – inhibitors of human ASK1 kinase; inhibition, % at 7.44 µM; AID 1159602; hit rate 0.99% among 22,000; Q99683; AlphaScreen MKK6 phosphorylation by ASK1, luminescence; in the data active = inhibition above about 35%
Of the large screens only hits and unclear results are named; the others gave an inactive call.

Cc1cnc(NCCCN2CCCC2=O)nc1Nc1ccc(Oc2ccccc2)cc1	ULK1 primary 49
CC(=O)Nc1ccc(Nc2ccnc(Nc3ccncn3)n2)cc1	ULK1 primary 68
CNC(=O)c1ccccc1Nc1cc(Nc2cccc(C)n2)ncc1C(F)(F)F	ULK1 primary 90
FC(F)(F)c1ccc(Nc2nc(Nc3ccc(N4CCOCC4)cc3)c3ncn(-c4ccsc4)c3n2)cc1	none
C[C@](O)(C(=O)Nc1ccc2cn[nH]c2c1)c1ccc(Br)cc1	none
CCOC(=O)C(=O)Nc1sc(C(=O)Nc2ccc(C)cc2C)c(C)c1C(=O)OC	none (no result: ASK1 primary)
OCCNc1nc(NC2CCN(Cc3ccccc3)CC2)nc2c1ncn2-c1ccccc1	none
CC(=O)Nc1ccc(Nc2ccnc(Nc3ccc(C(F)(F)F)cc3)n2)cc1	none
Cc1ncn(-c2ccc(Nc3nccc(-c4ccc(C#N)c(N5CCCC(O)C5)c4)n3)cc2)n1 (stereo not given)	none
NC(=O)c1ccc2[nH]nc(-c3cccc(OCCN4CCCCC4)c3)c2c1	ULK1 primary 61
Cn1nccc1Nc1ncc(C(=O)Nc2ccc(N3CCOCC3)cc2)s1	none
CCCNc1nc(Nc2ccc(N3CCOCC3)cc2)ncc1C	none
FC(F)(F)c1cccc(CNc2nc(-c3ccccc3)nc3c2ncn3-c2ccccc2)c1	none
Cc1nc(C)n(-c2ccc(Nc3nccc(-c4cc(F)cc(-c5cnoc5)c4)n3)cc2)n1	ULK1 primary 45
O=C(Cc1cn(-c2ccc(Cl)nn2)c2ccccc12)NCCc1ccc(O)cc1	none
CC1CN(c2ncn(-c3ccc(Nc4ncc5ccc(-c6cnn(C)c6)c(Cl)c5n4)cc3)n2)CC(C)O1 (stereo not given)	ULK1 primary 53
Cc1cnc(Nc2nccc3ccccc23)nc1Nc1ccc(N2CCOCC2)cc1	ULK1 primary 46
CN1CCN(c2cc(-c3cccc(C(F)(F)F)c3)nc(-c3cccnc3)n2)CC1	none (no result: ASK1 primary)
COc1ccc(CCNc2nc(-c3cccc(C(C)=O)c3)nc3c2ncn3-c2ccccc2)cc1	none
COc1cc2nc(Nc3nc4ccccc4n3C)nc(Nc3cc(OC)c(OC)c(OC)c3)c2cc1OC	none
N#Cc1ccccc1Nc1cc(NC(=O)Cc2ccc([N+](=O)[O-])cc2)ncc1C(F)(F)F	none
COc1cc(Nc2nc(NCCN3CCOCC3)c3ncn(C(C)C)c3n2)cc(OC)c1OC	none
O=C(NCCCN1CCCC1=O)c1cccc(Nc2nccc3ccccc23)c1	none
O=C(NCCN1CCOCC1)c1cccc(Nc2ccc3ncccc3c2)n1	none
COc1ccc(CC(=O)Nc2ncc3ccc(-c4cn[nH]c4)cc3c2Cl)cc1	ULK1 primary 83
Cc1cc(N)nc(Nc2cccc(N(C)C)c2)n1	none
CCc1ccc(NS(=O)(=O)c2ccccc2[N+](=O)[O-])cc1	none (no result: ASK1 primary)
COc1ccc(CC(=O)Nc2ncc3ccc(-c4cn[nH]c4)cc3c2C#N)cc1	none
c1cc(N2CCOCC2)ccc1Nc1nc(NCCN2CCOCC2)nc2c1ncn2C1CCCCC1	ULK1 primary 55
CC(=O)c1cccc(-c2nc(NCc3cccnc3)c3[nH]cnc3n2)c1	ULK1 primary 54
Cc1cnc(Nc2ccc(N3CCOCC3)cc2)nc1NCCCN1CCCC1=O	ULK1 primary 44
Cn1ncc(-c2ccnc(Nc3ccc(N4CCOCC4)cc3)c2)c1Nc1ccccc1	none
O=C(Nc1ccc(N2CCOCC2)cc1)c1csc(Nc2ncccn2)n1	ULK1 primary 53
NC(=O)c1cnc(Nc2ccnc(Nc3ccc(N4CCOCC4)cc3)c2)s1	none
O=c1ccc(-c2ccco2)cn1Cc1ccccc1-c1ccccc1	none (no result: ASK1 primary)
c1ccc2c(-c3nc4ncnc(NC5CC5)c4[nH]3)csc2c1	none
CC(C)n1c(Nc2ccccc2)nc2c(NC3CCN(Cc4ccccc4)CC3)ncnc21	none
c1ccc(-n2cnc3c(NCCN4CCOCC4)nc(N4CCOCC4)nc32)cc1	none
COc1cc2nc(Nc3nc4ccccc4n3C)nc(Nc3ccc4c(c3)OCO4)c2cc1OC	none
CN(C)c1cccc(Nc2nc(NC3CCN(Cc4ccccc4)CC3)c3ncn(-c4ccccc4)c3n2)c1	none
Cc1ncn(-c2ccc(Nc3cc(-c4cnn(C)c4)c(Cl)cn3)cc2)n1	none
Cc1cnc(Nc2ccc3ncccc3c2)nc1NCCCN1CCCC1=O	ULK1 primary 69
O=C(NCCN1CCOCC1)c1csc(Nc2ncccn2)n1	none
CNC(=O)c1ccnc(Nc2cc(Nc3ccccc3C(=O)NC)c(C(F)(F)F)cn2)c1	ULK1 primary 87
CC(C)n1c(NCCN2CCOCC2)nc2c(NCc3nc4ccccc4[nH]3)ncnc21	none
O=C1/C(=C/c2cccs2)CCC/C1=C\c1cccs1	ULK1 primary 82 (no result: ASK1 primary)
c1ccc2c(c1)OCC(c1nc(-c3ccc(-c4cn[nH]c4)cc3)n[nH]1)O2 (stereo not given)	none
O=C(NCc1nc2ccccc2[nH]1)c1cccc(Nc2ccncn2)n1	none
O=C(NC1CC1)c1ccc2cncc(-c3cc4ccccc4o3)c2n1	none (no result: ASK1 primary)
Cc1ncn(-c2ccc(Nc3nccc(-c4cc(C#N)cc(-c5ccccc5)c4)n3)cc2)n1	none
CCn1cc(-c2ccc3cnc(Nc4ccc(-n5cnc(N6CCOCC6)n5)cc4)nc3c2Cl)cn1	ULK1 primary 78
CNc1cc(Cl)nc(Oc2ccccc2C(=O)OC)n1	none (no result: ASK1 primary)
CN(C)c1cccc(Nc2nccc(NCCc3ccc(O)cc3)n2)c1	none
COc1cc2nc(Nc3ccc(N4CCOCC4)cc3)nc(NCCCN3CCCC3=O)c2cc1OC	none
COc1ccc(CCNC(=O)c2ccnc(Nc3ccc4ncccc4c3)c2)cc1	none
CCCNc1ccnc(-c2csc3ccccc23)n1	none
O=C(/C=C/c1ccccc1)Nc1nc(CC(=O)NCc2ccc(F)cc2)cs1	ULK1 primary 57 (no result: ASK1 primary)
N#Cc1cc(-c2ccnc(Nc3cccc(N)c3)n2)ccc1N1CCCC1	none
Cn1nccc1Nc1cccc(C(=O)Nc2ccc(N3CCOCC3)cc2)n1	ULK1 primary 45
NC(=O)c1ccc(-c2nc(Nc3ccc(N4CCOCC4)cc3)c3ncn(C4CCCCC4)c3n2)cc1	ULK1 primary 44
O=C(NCc1cccc(C(F)(F)F)c1)c1ccnc(Nc2ccccn2)c1	none
Cn1cc(-c2ccc3cnc(Nc4ccc(-n5cnc(N6CCOCC6)n5)cc4)nc3c2C(F)(F)F)cn1	none
c1ccc(OCCNc2nc(N3CCc4ccccc4C3)nc3c2ncn3-c2ccsc2)cc1	none
Cc1cccc(NC(=O)Cc2cccs2)c1N1CCC2(CC1)OCCO2	none
Cc1ccc(-c2cccc3cnc(Nc4ccc(C(=O)NC5CC5)cc4)nc23)cn1	ULK1 primary 62
CC(C)n1cnc2c(NCc3cccc(C(F)(F)F)c3)nc(Nc3cccc(N(C)C)c3)nc21	none
CCN(CC)c1nc(NCCCN2CCCC2=O)nc(Nc2ccccc2)n1	none
O=C(NC1CC1)c1cccc(Nc2cnccn2)c1	none
O=C(NCc1ccccc1)c1ccc2cnc(Nc3ccc(-n4cnc(N5CCOCC5)n4)cc3)nc2c1	none
Cc1cnc(Nc2ccc3ncccc3c2)nc1NC1CC1	ULK1 primary 71
O=C(Cc1ccccc1)Nc1cc(-c2ccnc(Nc3ccc(N4CCOCC4)cc3)c2)nn1CCc1ccccc1	none
CNC(=O)c1ccc2cnc(Nc3ccc(-n4cnc(N5CCOCC5)n4)cc3)nc2c1	ULK1 primary 50
